# Reference: the supplement of paper PMC8728848
# The entries come from a sample that favours the strongest signals as a whole.
# B1: Tectonin 2 (Laccaria bicolor) (protein)
# chain: MPWKGISGSLSRISAGSVTNVWGVNAANNIYRYTGDDAKPWVQIPGALTDIGAAADGTVWGVNAAGNIYRYVWDSNHWTQIKGALKRISAGSRTNVWGVNAGGAIYRYTGDDANPWVQIPGVLSDIGAGADGTVWGVNAAGEIYRYTGDQGDPNHWVKIPGALSAISAGIKTNVWGVNSANNIYTSTGDDKNPWLGIGGSLVDIGAGTDGVVWGVNAGGGIYRWIRD
# How the values were obtained:
# Experiment in all cases: glycan array binding signal (z-score within array); higher = stronger binding
# Details in all cases: glycan notation: IUPAC condensed, linker removed
# [1] = target: Fuc(a1-2)Gal(b1-3)GlcNAc(b1-2)Man(a1-3)[Fuc(a1-2)Gal(b1-3)GlcNAc(b1-2)Man(a1-6)]Man(b1-4)GlcNAc(b1-4)[Fuc(a1-6)]GlcNAc
# Outline: (§1)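 The Consortium for Functional Glycomics database supplied 3228 glycan arrays, of which those lacking an available protein sequence were dropped. The binding signal, a within-array Z-score, was averaged across arrays of the same protein sequence and across linkers. Negative scores can be read as non-binding.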
# Fuc(a1-2)Gal(b1-4)Glc6S = target: Fuc(a1-2)Gal(b1-4)Glc6S
# Outline: as §1
# [2] = target: Fuc(a1-2)[Gal(a1-3)]Gal(b1-4)GlcNAc(b1-2)Man(a1-3)[Fuc(a1-2)[Gal(a1-3)]Gal(b1-4)GlcNAc(b1-2)Man(a1-6)]Man(b1-4)GlcNAc(b1-4)GlcNAc
# Outline: as §1
# [3] = target: Fuc(a1-2)[GalNAc(a1-3)]Gal(b1-4)GlcNAc(b1-2)Man(a1-3)[Fuc(a1-2)[GalNAc(a1-3)]Gal(b1-4)GlcNAc(b1-2)Man(a1-6)]Man(b1-4)GlcNAc(b1-4)GlcNAc
# Outline: as §1
# [4] = target: Fuc(a1-2)[GalNAc(a1-3)]Gal(b1-4)[Fuc(a1-3)]GlcNAc
# Outline: as §1
# [5] = target: Fuc(a1-3)[Gal(b1-4)]GlcNAc(b1-4)Gal(b1-4)[Fuc(a1-3)]GlcNAc(b1-4)Gal(b1-4)[Fuc(a1-3)]GlcNAc
# Outline: as §1
# [6] = target: Fuc(a1-3)[Gal3S(b1-4)]GlcNAc6S
# Outline: as §1
# [7] = target: Gal(a1-3)Gal(b1-3)[Fuc(a1-4)]GlcNAc(b1-2)Man(a1-3)[Gal(a1-3)Gal(b1-3)[Fuc(a1-4)]GlcNAc(b1-2)Man(a1-6)]Man(b1-4)GlcNAc(b1-4)GlcNAc
# Outline: as §1
# Gal(b1-3)GalNAc = target: Gal(b1-3)GalNAc
# Outline: as §1
# [8] = target: Gal(b1-3)GalNAc(a1-3)[Fuc(a1-2)]Gal(b1-4)Glc
# Outline: as §1
# [9] = target: Gal(b1-3)GalNAc(b1-4)Gal(b1-4)Glc
# Outline: as §1
# [10] = target: Gal(b1-3)GlcNAc(b1-2)Man(a1-3)[Gal(b1-3)GlcNAc(b1-2)Man(a1-6)]Man(b1-4)GlcNAc(b1-4)GlcNAc
# Outline: as §1
# [11] = target: Gal(b1-3)[Fuc(a1-4)]GlcNAc
# Outline: as §1
# [12] = target: Gal(b1-4)GlcNAc(b1-2)Man(a1-3)Man(b1-4)GlcNAc(b1-4)GlcNAc
# Outline: as §1
# [13] = target: Gal(b1-4)GlcNAc(b1-2)[Gal(b1-4)GlcNAc(b1-4)]Man(a1-3)[Gal(b1-4)GlcNAc(b1-2)[Gal(b1-4)GlcNAc(b1-6)]Man(a1-6)]Man(b1-4)GlcNAc(b1-4)GlcNAc
# Outline: as §1
# [14] = target: Gal(b1-4)GlcNAc(b1-2)[Gal(b1-4)GlcNAc(b1-4)]Man(a1-3)[GlcNAc(b1-4)][Gal(b1-4)GlcNAc(b1-2)Man(a1-6)]Man(b1-4)GlcNAc(b1-4)GlcNAc
# Outline: as §1
# [15] = target: Gal(b1-4)GlcNAc(b1-3)Gal(b1-4)[Fuc(a1-3)GlcNAc(b1-6)]Gal(b1-4)Glc
# Outline: as §1
# Gal6S(b1-4)GlcNAc6S = target: Gal6S(b1-4)GlcNAc6S
# Outline: as §1
# Glc(a1-6)Glc(a1-6)Glc = target: Glc(a1-6)Glc(a1-6)Glc
# Outline: as §1
# Glc(b1-4)Glc = target: Glc(b1-4)Glc
# Outline: as §1
# GlcA(b1-3)GlcNAc = target: GlcA(b1-3)GlcNAc
# Outline: as §1
# [16] = target: GlcNAc(a1-4)Gal(b1-4)GlcNAc(b1-3)Gal(b1-4)GlcNAc
# Outline: as §1
# [17] = target: GlcNAc(a1-4)Gal(b1-4)GlcNAc(b1-3)Gal(b1-4)[Fuc(a1-3)]GlcNAc(b1-3)Gal(b1-4)[Fuc(a1-3)]GlcNAc
# Outline: as §1
# [18] = target: GlcNAc(b1-2)Man(a1-3)[GlcNAc(b1-2)Man(a1-6)]Man(b1-4)GlcNAc(b1-4)[Fuc(a1-6)]GlcNAc
# Outline: as §1
# [19] = target: GlcNAc(b1-2)[GlcNAc(b1-4)]Man(a1-3)[GlcNAc(b1-4)][GlcNAc(b1-2)Man(a1-6)]Man(b1-4)GlcNAc(b1-4)GlcNAc
# Outline: as §1
# GlcNAc(b1-3)Man = target: GlcNAc(b1-3)Man
# Outline: as §1
# [20] = target: GlcNAc(b1-3)[GlcNAc(b1-6)]GalNAc
# Outline: as §1
# Man(a1-3)[Man(a1-6)]Man = target: Man(a1-3)[Man(a1-6)]Man
# Outline: as §1
# Man(a1-6)Man = target: Man(a1-6)Man
# Outline: as §1
# [21] = target: Neu5Ac(a2-3)Gal(b1-3)GalNAc(b1-3)Gal(a1-4)Gal(b1-4)Glc
# Outline: as §1
# [22] = target: Neu5Ac(a2-3)Gal(b1-3)GalNAc(b1-4)[Neu5Ac(a2-3)]Gal(b1-4)Glc
# Outline: as §1
# [23] = target: Neu5Ac(a2-3)Gal(b1-4)GlcNAc(b1-3)Gal(b1-4)[Fuc(a1-3)]GlcNAc
# Outline: as §1
# [24] = target: Neu5Ac(a2-3)Gal(b1-4)[Fuc(a1-3)]GlcNAc(b1-3)GalNAc
# Outline: as §1
# [25] = target: Neu5Ac(a2-6)Gal(b1-4)GlcNAc(b1-3)GalNAc
# Outline: as §1
# Neu5Ac(a2-6)GalNAc = target: Neu5Ac(a2-6)GalNAc
# Outline: as §1
# Neu5Ac(a2-8)Neu5Ac = target: Neu5Ac(a2-8)Neu5Ac
# Outline: as §1
# [26] = target: Neu5Ac(a2-8)Neu5Ac(a2-8)Neu5Ac(a2-3)[GalNAc(b1-4)]Gal(b1-4)Glc
# Outline: as §1
# [27] = target: Neu5Ac(a2-8)Neu5Ac(a2-8)Neu5Ac(a2-8)Neu5Ac(a2-3)[GalNAc(b1-4)]Gal(b1-4)Glc
# Outline: as §1
# [28] = target: Neu5Ac9Ac(a2-6)Gal(b1-4)GlcNAc
# Outline: as §1
binder,measurement,setting,value
B1,glycan array binding signal (z-score),[1],-0.069
same,glycan array binding signal (z-score),Fuc(a1-2)Gal(b1-4)Glc6S,-0.349
same,glycan array binding signal (z-score),[2],9.62
same,glycan array binding signal (z-score),[3],-0.16
same,glycan array binding signal (z-score),[4],-0.145
same,glycan array binding signal (z-score),[5],-0.16
same,glycan array binding signal (z-score),[6],0.299
same,glycan array binding signal (z-score),[7],-0.008
same,glycan array binding signal (z-score),Gal(b1-3)GalNAc,-0.212
same,glycan array binding signal (z-score),[8],-0.46
same,glycan array binding signal (z-score),[9],-0.123
same,glycan array binding signal (z-score),[10],0.354
same,glycan array binding signal (z-score),[11],-0.348
same,glycan array binding signal (z-score),[12],-0.226
same,glycan array binding signal (z-score),[13],-0.038
same,glycan array binding signal (z-score),[14],0.732
same,glycan array binding signal (z-score),[15],-0.568
same,glycan array binding signal (z-score),Gal6S(b1-4)GlcNAc6S,2.71
same,glycan array binding signal (z-score),Glc(a1-6)Glc(a1-6)Glc,-0.136
same,glycan array binding signal (z-score),Glc(b1-4)Glc,-0.277
same,glycan array binding signal (z-score),GlcA(b1-3)GlcNAc,4.49
same,glycan array binding signal (z-score),[16],-0.238
same,glycan array binding signal (z-score),[17],2.15
same,glycan array binding signal (z-score),[18],0.258
same,glycan array binding signal (z-score),[19],-0.327
same,glycan array binding signal (z-score),GlcNAc(b1-3)Man,-0.371
same,glycan array binding signal (z-score),[20],-0.21
same,glycan array binding signal (z-score),Man(a1-3)[Man(a1-6)]Man,-0.426
same,glycan array binding signal (z-score),Man(a1-6)Man,-0.438
same,glycan array binding signal (z-score),[21],0.073
same,glycan array binding signal (z-score),[22],2.34
same,glycan array binding signal (z-score),[23],2.47
same,glycan array binding signal (z-score),[24],2.62
same,glycan array binding signal (z-score),[25],1.14
same,glycan array binding signal (z-score),Neu5Ac(a2-6)GalNAc,-0.325
same,glycan array binding signal (z-score),Neu5Ac(a2-8)Neu5Ac,-0.07
same,glycan array binding signal (z-score),[26],-0.445
same,glycan array binding signal (z-score),[27],2.33
same,glycan array binding signal (z-score),[28],0.77
